From PubChem BioAssay
A selection: hits, their analogues and other compounds. The true share with any hit is near 3%.
PAFAH2 FP inh – inhibitors of human PAFAH2 | Q99487 | recombinant PAFAH2, FP-rhodamine activity probe, fluorescence polarization | inhibition, % at 3.39 µM | 0.99% of 340,000 active | AID 492956;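 active means inhibition above the mean over all tested compounds plus 3 SD, cut at about 30% in these data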;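 further: inhibitors block probe labeling of enzyme so polarization drops; 0% = enzyme with DMSO and 100% = wells lacking PAFAH2 protein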
Fh CTSL1 inh – blocks F. hepatica cathepsin L1 in PFM18AAP counter-screen; recombinant F. hepatica cathepsin L1, Z-Leu-Arg-MCA fluorescence; inhibition, % at 5.96 µM; 0.49% of 300,000 active; AID 1906;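 active means inhibition above the mean of all tested compounds plus 3 SD, set per screening campaign, cut at about 17% in these data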;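 further: 0% = plate median of test compound wells and 100% = 1 µM Z-Phe-Ala-diazomethylketone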
PAFAH1B2 FP inh – inhibitors of human PAFAH1B2; 1.2% of 340,000 active; recombinant PAFAH1B2, FP-rhodamine activity probe, fluorescence polarization; P68402; inhibition, % at 3.39 µM;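 active means inhibition above the mean of all tested compounds plus 3 SD, cut at about 24% in these data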;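 further: 0% = enzyme with DMSO and 100% = wells lacking PAFAH1B2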
pPAFAH FP inh – inhibitors of human plasma PAF acetylhydrolase (pPAFAH). recombinant pPAFAH, FP-rhodamine probe fluorescence polarization. 1.5% of 330,000 active. Q13093. inhibition, % at 3.39 µM. AID 463082;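 active means inhibition above the mean inhibition across the screen plus 3 SD, cut at about 25% in these data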;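 further: inhibitors block binding of the rhodamine activity-based probe so polarization drops; 0% = enzyme with DMSO and 100% = wells lacking pPAFAH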
PAFAH1B3 inh – blocks human PAF acetylhydrolase 1B catalytic subunit 3 | recombinant PAFAH1B3, FP-rhodamine probe, fluorescence polarization | inhibition, % at 3.39 µM | 0.28% of 340,000 active | AID 492972;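 active means inhibition above the screen-wide average of all tested compounds plus 3 SD, cut at about 25% in these data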;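 further: 0% = enzyme with DMSO only and 100% = wells lacking PAFAH1B3 protein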
PP5 primary – blocks human protein phosphatase 5 activity | P53041 | purified PP5c, OMFP substrate fluorescence | inhibition, % at 6.7 µM | 0.18% of 320,000 active;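 active means inhibition above the campaign's mean inhibition across all tested compounds plus 3 SD, cut at about 9.5% in these data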;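 further: 0% = DMSO only and 100% = 100 µM cantharidin control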
Target sequence (P53041 whole entry, looked up): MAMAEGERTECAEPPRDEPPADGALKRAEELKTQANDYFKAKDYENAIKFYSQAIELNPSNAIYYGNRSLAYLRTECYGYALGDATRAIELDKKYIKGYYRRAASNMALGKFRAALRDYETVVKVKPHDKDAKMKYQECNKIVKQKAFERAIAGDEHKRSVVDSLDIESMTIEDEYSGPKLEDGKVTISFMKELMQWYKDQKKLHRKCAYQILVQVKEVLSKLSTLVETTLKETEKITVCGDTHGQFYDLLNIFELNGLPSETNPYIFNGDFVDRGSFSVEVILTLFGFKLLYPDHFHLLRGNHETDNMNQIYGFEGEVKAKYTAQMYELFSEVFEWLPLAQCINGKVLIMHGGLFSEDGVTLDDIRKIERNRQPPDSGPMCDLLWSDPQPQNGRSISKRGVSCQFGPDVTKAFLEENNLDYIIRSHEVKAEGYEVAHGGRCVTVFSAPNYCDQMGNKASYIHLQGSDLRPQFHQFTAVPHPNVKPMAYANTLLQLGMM
pPAFAH FP conf – pPAFAH (human) inhibition, confirmed. shares compounds with pPAFAH FP inh. recombinant pPAFAH, FP-Rh probe fluorescence polarization. inhibition, % at 3.39 µM. 72% of 2,300 active;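 active means mean inhibition of the triplicate above the hit cutoff set for the earlier primary screen, cut at about 25% in these data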;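 further: 0% = enzyme with DMSO and 100% = wells lacking pPAFAH enzyme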
An asterisk follows results filed as active; . = not tested or not shown.

SMILES	PAFAH2 FP inh	Fh CTSL1 inh	PAFAH1B2 FP inh	pPAFAH FP inh	PAFAH1B3 inh	PP5 primary	pPAFAH FP conf
N[C@@H](Cc1cc(I)c(Oc2cc(I)c(O)c(I)c2)c(I)c1)C(=O)O	.	0	.	44*	.	1	39*
Cc1cc(C)n2c(SCC(O)=C(C#N)c3nc4ccccc4[nH]3)nnc2n1	3	.	2	.	3	.	.
NS(=O)(=O)c1ccc(N=Nc2c(O)c(C(=O)O)cc3ccccc23)cc1	16	4	3	41*	13	5	26*
O=C(N/N=C/c1ccc(O)c(O)c1)c1ccc(CSc2cccc3cccnc23)cc1	24	0	10	69*	17	5	86*
CCN(C(=O)c1cccc(S(=O)(=O)N2CCCCC2)c1)C1CCS(=O)(=O)C1 (configuration not stated)	-1	.	8	.	1	.	.
COC(=O)c1ccccc1NC(=O)CCC(=O)N1CCSc2ccccc21	1	-4	9	41*	-2	2	4
CN(C(=S)NC(=O)C1CC1)c1ccc(O)cc1	-1	.	8	61*	-2	2	2
CCOC(=O)CSc1nnc(-c2ccccc2NC(=O)c2ccccc2)o1	-23	2	1	3	-3	1	.
Nc1nc(SCc2ccccc2)n[nH]1	0	-1	2	47*	-4	1	1
COc1ccccc1C(NC(C)=O)c1cc(Cl)c2cccnc2c1O (configuration not stated)	7	2	1	10	8	-1	.
CN(C(=O)COC(=O)CCC(=O)c1ccc(F)cc1)C1CCCCC1	0	.	9	9	9	.	.
Cc1cc(/C=C2\SC(=S)NC2=O)c(C)[nH]1	15	4	-1	46*	12	1	1
O=C(Nc1cccc(-c2nn[nH]n2)c1)c1csc2c1CCCC2	-4	5	2	-6	1	2	.
N#C/C(=C(/O)c1ccc2c(c1)OCO2)c1nc2cc(C(F)(F)F)ccc2s1	19	3	89*	38*	11	4	60*
Cc1nn(C)c(C)c1C(C)NC(=O)c1cc(COc2ccc(F)c(F)c2)on1 (configuration not stated)	-3	0	1	4	9	1	.
Cc1ccc(NC(=O)NNC(=O)CN2C(=O)COc3ccccc32)cc1	5	-2	3	6	9	2	.
C=CCn1c(SC(C)C(=O)Nc2ccc(F)c(F)c2F)nnc1C1CC1 (configuration not stated)	0	3	0	35*	-7	2	2
O=C(CSc1nnc(-c2ccco2)c(-c2ccco2)n1)c1ccccc1	33*	6	10	54*	12	0	16
CC1CCCCC12NC(=O)N(CC(=O)NCCc1c[nH]c3ccccc13)C2=O (configuration not stated)	0	.	2	1	7	2	.
C=CCn1c(CCc2cc(C(C)(C)C)c(O)c(C(C)(C)C)c2)n[nH]c1=S	-9	3	2	9	3	4	.
CNc1ccc2c3c(cccc13)C(=O)N(C)C2=O	71*	1	58*	54*	68*	-26	39*
CCC(=O)Nc1ccc(NC(=O)CSc2nnnn2-c2ccc3c(c2)OCCO3)cc1	-4	1	6	4	2	-1	.
O=c1cc(-c2ccccc2)oc2cc(O)c(O)c(O)c12	22	.	3	56*	17	.	69*
Cc1cc(NC(=O)COc2coc(CN3CCN(c4ccc(F)cc4)CC3)cc2=O)no1	8	1	2	7	14	-2	.
O=C(O)CCCN1C(=O)/C(=C/C=C/c2ccco2)SC1=S	32*	0	6	61*	12	2	18
SMILES	PAFAH2 FP inh	Fh CTSL1 inh	PAFAH1B2 FP inh	pPAFAH FP inh	PAFAH1B3 inh	PP5 primary	pPAFAH FP conf
O=c1cc(CSc2ccc(Cl)cc2)[nH]c2[nH]n(-c3ccccc3)c(=O)c12	33*	7	45*	43*	6	0	27*
COc1ccccc1N(C)S(=O)(=O)c1ccc(C(=O)Nc2ccncc2)cc1	0	9	-3	2	1	0	.
CCCC(=O)OCCNc1cc(SCc2ccco2)c2nonc2c1[N+](=O)[O-]	7	12	4	78*	5	0	5
O=C1c2cc(Br)ccc2N(Cc2ccc(Br)cc2)S(=O)(=O)C1c1cc(Cl)c(Cl)cc1[N+](=O)[O-] (configuration not stated)	54*	.	44*	45*	20	.	55*
CC(COc1ccccc1Cc1ccccc1)N1CCCCC1 (configuration not stated)	.	-1	.	0	.	1	.
CCOc1ccc(/C=C/C(=O)c2cc(Br)ccc(=O)c2O)cc1	16	-1	-2	38*	11	0	28*
CCc1ccc(CNC(=O)Cc2ccc(NC(=O)C3=C(C)OCCS3)cc2)cc1	10	4	3	36*	1	4	20
Cc1ccc(-c2csc(NS(=O)(=O)c3cccc(F)c3)n2)o1	37*	.	5	47*	9	.	72*
Cc1cc(C(=O)OCC(=O)Nc2cc(S(=O)(=O)N(C)C)ccc2C)c(C)o1	.	-9	.	5	.	0	.
COc1ccc(N(CC(=O)NCc2ccc(C)cc2)S(=O)(=O)c2c(C)noc2C)cc1	-2	0	2	1	3	3	.
COc1ccc(C)cc1NC(=O)CSc1ccc(-c2ccco2)nn1	5	-1	0	8	4	-1	.
OC1(c2ccc(Cl)cc2)CCN(Cc2cn[nH]c2-c2ccc(F)cc2)CC1	10	2	3	58*	-1	0	0
O=C(O)COc1cccc(/C=C2/SC(=S)N(Cc3ccccc3)C2=O)c1	1	2	3	40*	-1	0	33*
Nc1ccc(N2CCN(C(=O)c3ccco3)CC2)cc1	0	-3	1	37*	6	0	6
O=c1cc(-c2ccc(O)cc2)oc2c(O)c(O)c(O)c(O)c12	69*	-1	26*	37*	52*	2	72*
COCCN(C(=O)COC(=O)c1cc2c(s1)CCC2)c1c(N)n(Cc2ccccc2)c(=O)[nH]c1=O	57*	-2	9	56*	10	-2	34*
CC(C)(C)CNC(=O)c1cccc2c1C(=O)c1ccc(-c3cc4ccccc4o3)cc1S2(=O)=O	-3	.	4	-3	-6	.	.
